Laboratory results as given in PubChem BioAssay (NCI).
This is part of a sample that, as a whole, favours compounds with a hit. Of some 79,000 tested, about 15% had one in any assay. Calls of active or inactive are those of the source. Rule as the data show it: active = growth inhibition above about 70%; inactive = the rest.

Legend:
[1] = NCI Yeast Anticancer Drug Screen. Data for the rad50 strain (AID 155);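 also: 0% = growth of vehicle-only cultures of the same strain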; conditions: S. cerevisiae rad50 strain growth inhibition, active compounds read high
Summary of the method: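 Relative growth inhibition (compound vs vehicle) was measured in yeast with a defined repair-gene alteration.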

[2] = NCI Yeast Anticancer Drug Screen. Data for the mec2-1 strain (AID 157); conditions: S. cerevisiae mec2-1 strain, active compounds read high
Summary of the method: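 Growth inhibition is read against vehicle-treated controls after compound exposure of the mec2-1 yeast strain, which is defective in DNA damage repair or cell cycle control.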

[3] = NCI Yeast Anticancer Drug Screen. Data for the sgs1 mgt1 strain (AID 161);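 also: 0% = growth of cultures given vehicle only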; conditions: S. cerevisiae sgs1 mgt1 strain, active compounds read high
Summary of the method: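 Percent growth inhibition was derived by comparing compound-exposed mutant yeast with vehicle-exposed cultures. The strain carries alterations in DNA damage repair.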

[4] = NCI Yeast Anticancer Drug Screen. Data for the cln2 rad14 strain (AID 165);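 also: 0% = growth equal to vehicle treated cultures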; conditions: S. cerevisiae cln2 rad14 strain, active compounds read high
Summary of the method: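 Growth inhibition, relative to vehicle-treated controls, is the read-out. The test organism is a yeast strain with defined genetic alterations, cln2 rad14.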

[5] = NCI Yeast Anticancer Drug Screen. Data for the bub3 strain (AID 167); conditions: S. cerevisiae bub3 mutant strain, active compounds read high
Summary of the method: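 Screening used yeast with an engineered genetic alteration affecting cell cycle control. Compound-exposed cultures were compared with vehicle cultures, and reduced growth was taken as inhibition.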

[6] = NCI Yeast Anticancer Drug Screen. Data for the mlh1 rad18 strain (AID 175); conditions: S. cerevisiae mlh1 rad18 strain growth inhibition, active compounds read high
Summary of the method: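 Cells of a genetically altered yeast strain, deficient in DNA damage repair, were treated with compound. Their growth was then compared with that of vehicle-treated cultures to give inhibition.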

[7] = at 5.0 µM (retest, dose inferred, filed as 0.5)
[8] = at 50.0 µM (retest, dose inferred, filed as 5.0)

Measured: growth inhibition

O=C(Nc1ccccc1)c1cccc2ccccc12
active: [6]; at 50.0 µM 70.8%
inactive: [1]; [7] 2% | [1]; [8] -8% | [1]; at 50.0 µM 67.7% | [2]; [7] 4% | [2]; [8] -1% | [2]; at 50.0 µM 48% | [3]; [7] 6% | [3]; [8] -4% | [3]; at 50.0 µM 55.1% | [4]; [7] 1% | [4]; [8] -6% | [4]; at 50.0 µM 24.1% | [5]; [7] -18% | [5]; [8] 0% | [5]; at 50.0 µM 51% | [6]; [7] -15% | [6]; [8] 7%

COc1ccc(C2=C(Cl)C(=O)N(c3ccc(C)cc3)C(=O)C2(Cl)Cl)cc1
inactive: [1]; [7] 14% | [1]; [8] 59% | [2]; [7] -2% | [2]; [8] 36% | [3]; [7] 24% | [4]; [7] 1% | [4]; [8] 19% | [4]; at 50.0 µM 54.3% | [5]; [7] -7% | [5]; [8] 22% | [6]; [7] 12% | [6]; [8] 33%
active: [1]; at 50.0 µM 83.3% | [2]; at 50.0 µM 96.8% | [3]; [8] 83% | [3]; at 50.0 µM 94.2% | [5]; at 50.0 µM 76.3% | [6]; at 50.0 µM 94%

C1=CC2OC2CCCCCCCC1 (mixture of isomers)
active: [1]; [8] 75% | [1]; at 50.0 µM 83.2% | [2]; [8] 80% | [3]; [8] 78% | [3]; at 50.0 µM 84.8% | [5]; [8] 73% | [6]; [8] 90% | [6]; at 50.0 µM 70.9%
inactive: [1]; [7] 7% | [2]; [7] 0% | [2]; at 50.0 µM 62.5% | [3]; [7] 2% | [4]; [7] -2% | [4]; [8] 59% | [4]; at 50.0 µM 31.6% | [5]; [7] -5% | [5]; at 50.0 µM 50.7% | [6]; [7] 1%

NC(=S)N/N=C/c1ccc([N+](=O)[O-])o1
active: [6]; at 50.0 µM 75.3%
inactive: [1]; [7] 11% | [1]; [8] 27% | [1]; at 50.0 µM 66% | [2]; [7] 3% | [2]; [8] 14% | [2]; at 50.0 µM 43.7% | [3]; [7] 4% | [3]; [8] 24% | [3]; at 50.0 µM 65.2% | [4]; [7] -3% | [4]; [8] 2% | [4]; at 50.0 µM 13.7% | [5]; [7] 10% | [5]; [8] 45% | [5]; at 50.0 µM 24.2% | [6]; [7] 13% | [6]; [8] 43%

O=C1NC(O)c2cccc(Cl)c2O1 (configuration not stated)
active: [1]; [8] 99% | [1]; at 50.0 µM 88.8% | [2]; [8] 99% | [2]; at 50.0 µM 92.2% | [3]; [8] 99% | [3]; at 50.0 µM 83.3% | [4]; [8] 99% | [4]; at 50.0 µM 97.8% | [5]; [8] 98% | [5]; at 50.0 µM 94.8% | [6]; [8] 99% | [6]; at 50.0 µM 98.3%
inactive: [1]; [7] 52% | [2]; [7] 22% | [3]; [7] 17% | [4]; [7] 5% | [5]; [7] 15% | [6]; [7] 28%

COc1ccc(C2C3=C(CC(C)(C)CC3=O)Oc3cc4c(cc32)OCO4)c(OC)c1 (configuration not stated)
inactive: [1]; [7] 9% | [1]; [8] 48% | [1]; at 50.0 µM 52.4% | [2]; [7] 16% | [2]; [8] 27% | [2]; at 50.0 µM 65.5% | [3]; [7] 11% | [3]; [8] -17% | [3]; at 50.0 µM 64.2% | [4]; [7] 5% | [4]; [8] 20% | [4]; at 50.0 µM 20.2% | [5]; [7] 2% | [5]; [8] 52% | [5]; at 50.0 µM 45.8% | [6]; [7] 5% | [6]; [8] 14%
active: [6]; at 50.0 µM 73%

COC(=O)c1nnn(-c2ccc(S(N)(=O)=O)cc2)c1C(=O)c1ccc(Cl)c(Cl)c1
inactive: [1]; [7] 1% | [2]; [7] 22% | [3]; [7] 20% | [4]; [7] 19% | [5]; [7] 30% | [6]; [7] 22%
active: [1]; [8] 98% | [1]; at 50.0 µM 98.5% | [2]; [8] 99% | [2]; at 50.0 µM 98% | [3]; [8] 99% | [3]; at 50.0 µM 98.2% | [4]; [8] 98% | [4]; at 50.0 µM 96% | [5]; [8] 99% | [5]; at 50.0 µM 94.8% | [6]; [8] 99% | [6]; at 50.0 µM 98.3%

C[N+]1(C)CCCC(OCCCCCCCCCCCCCCOC2CCC[N+](C)(C)C2)C1 (configuration not stated)
active: [1]; [8] 95% | [1]; at 50.0 µM 87.9% | [2]; [8] 98% | [2]; at 50.0 µM 80.5% | [3]; [8] 97% | [3]; at 50.0 µM 98.8% | [4]; [8] 92% | [4]; at 50.0 µM 98.2% | [5]; [8] 94% | [5]; at 50.0 µM 97.6% | [6]; [7] 77% | [6]; [8] 97% | [6]; at 50.0 µM 99%
inactive: [1]; [7] 14% | [2]; [7] 34% | [3]; [7] 35% | [4]; [7] 37% | [5]; [7] 37%

CCOC(=O)Nc1ccc(SCC2COC(Cn3ccnc3)(c3ccc(Cl)cc3Cl)O2)cc1 (configuration not stated)
inactive: [3]; at 50.0 µM 49.1% | [4]; [7] 60% | [6]; [7] 61%
active: [1]; [7] 89% | [1]; [8] 91% | [1]; at 50.0 µM 97% | [2]; [7] 72% | [2]; [8] 93% | [2]; at 50.0 µM 96.2% | [3]; [7] 84% | [3]; [8] 94% | [4]; [8] 90% | [4]; at 50.0 µM 98% | [5]; [7] 91% | [5]; [8] 93% | [5]; at 50.0 µM 94.5% | [6]; [8] 90% | [6]; at 50.0 µM 95.2%
